Assay results as given in the OligoGym collection.

These sequences were tested against SKI (assay: pooled miR-30 sensor sort-seq; sequence = guide strand). Conditions: shRNA.
Note: reference of the scale not given here.

| Sequence | sensor-assay potency score (higher = more potent) |
| --- | --- |
| TTGGTGATGAGCCCGCACGAGG | -1.78 |
| TTTCTCCTTCACGTCGTCCAGG | -1.07 |
| TCTCACTCGCTGACACTGCGGG | -0.587 |
| TACACTTGCCGAAGCACTCGTG | -0.466 |
| TTCTTCTCGTTCTCGGCGCGGA | -0.778 |
| TAGGAGTAGAAGCTGTCTCGGA | 0.278 |
| TGGAGCTCGTCGCACACCGCGT | -1.77 |
| TAGATGTGGAGCTCGTCGCACA | -1.04 |
| TACGGTCTCGCAGCGCTCGGTG | -1.18 |
| TCACTCGCTGACACTGCGGGGG | -0.224 |
| TTACACTTGCCGAAGCACTCGT | 0.441 |
| TTTGGCTTCCTTGGTGTCCAGG | -1.03 |

These sequences were tested against SLAIN1 in the same assay as above. Conditions: shRNA.

| Sequence | sensor-assay potency score (higher = more potent) |
| --- | --- |
| TACATGTCCCTTTTTTTCCTGA | -0.235 |
| TTGCCTGAGACTTTCTTCTTGC | 0.429 |
| TATTTGAAGGAAAATACTGGGA | 0.189 |
| TGAAGTAGAAGCATAATCTTGC | 0.776 |
| TTCTTCGGAGCTTATCTCCATT | -0.767 |
| TTTATTGCCAACGAAGGTCTTG | 0.0936 |
| TTGAGGTGAATAATACTGTTGC | -0.0982 |
| TTCTTCTTGCAGACGAGCCATG | -1.37 |
| TATGTCTTGATACAGATGCTGA | -0.777 |
| TTCTTGAAATTCCATTTCCAGC | -1.69 |
| TATATTAAAACACAAAAGGGAA | -0.738 |
| TTGAGTCAAAACTCTGACTATT | -1.16 |
